CHRM1 agonist: human M1 muscarinic receptor agonism; CHO-K1 hM1, Fluo-8 calcium fluorescence, agonist mode; 0% DMSO, 100% acetylcholine EC100; activation, % at 3 µM; hit rate 0.33% among 360,000;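 active means activation above the run's mean compound activation plus 3 SD, cut at about 16% in these data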;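 further: peak over basal fluorescence ratio within a 140 s kinetic read after compound addition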
Target sequence (P11229 whole entry, looked up): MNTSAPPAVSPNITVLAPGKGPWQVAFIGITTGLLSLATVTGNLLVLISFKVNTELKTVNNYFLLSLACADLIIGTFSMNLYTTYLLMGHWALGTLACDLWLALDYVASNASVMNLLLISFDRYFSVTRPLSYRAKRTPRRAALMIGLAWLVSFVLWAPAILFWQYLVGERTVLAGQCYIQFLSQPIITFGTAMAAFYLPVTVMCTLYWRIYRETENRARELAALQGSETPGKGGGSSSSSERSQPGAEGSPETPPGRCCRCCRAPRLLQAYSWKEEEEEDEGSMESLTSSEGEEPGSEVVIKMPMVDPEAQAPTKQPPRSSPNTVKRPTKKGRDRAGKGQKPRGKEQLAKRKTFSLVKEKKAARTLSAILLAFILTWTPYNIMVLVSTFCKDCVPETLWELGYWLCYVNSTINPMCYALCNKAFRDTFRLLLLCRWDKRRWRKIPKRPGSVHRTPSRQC
CHRM1 PAM: potentiates human M1 receptor response to acetylcholine. hit rate 0.088% among 360,000. P11229. CHO-K1 hM1, Fluo-8 calcium fluorescence, ACh EC20; 0% = ACh EC20, 100% = maximal ACh. AID 588819. activation, % at 3 µM; in the data active means activation above about 19%, passing the limit was not always enough
ATG4B inh: blocks human ATG4B protease cleavage of LC3 substrate; Q9Y4P1; ATG4B cleavage of LC3-PLA2, NBD-HPC fluorescence, 1 h; inhibition, % at 8.33 µM; hit rate 0.51% among 340,000; AID 504462; in the data active means inhibition above about 40%
CHRM1 antagonist: antagonists of human M1 muscarinic receptor; inhibition, % at 3 µM; AID 588852; CHO-K1 hM1, Fluo-8 calcium fluorescence, ACh EC80 antagonist; P11229; hit rate 1.3% among 360,000;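 active means percent inhibition above its own plate's cutoff, namely the mean of that plate's compound wells plus 3 SD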;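 further: peak over basal fluorescence ratio during 140 s after agonist addition; 0% = ACh EC80 plus DMSO and 100% = DMSO alone without agonist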
Myeloid diff MLP: promotes myeloid progenitor differentiation. ER-HoxA9 myeloid progenitors, lysozyme-GFP differentiation, flow cytometry. calls only at 10 µM. hit rate 1% among 360,000. AID 624256;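 active means normalized GFP-positive differentiation at or above the plate's own cutoff, the solvent-only control mean plus 3 SD; inconclusive means no clear call, values can overlap the other calls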;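 further: cells exposed to compound for four days before flow analysis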
SKN-1 block: inhibitors of C. elegans SKN-1; C. elegans VP596 Pgst-4::GFP/RFP ratio, acrylamide-induced, 24 h; inhibition, % at 21.8 µM; hit rate 0.49% among 360,000;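 active means interference check ratio from 0.5 to 1.5 plus GFP to RFP signal ratio inhibition reaching or exceeding a fixed threshold, cut at about 30% in these data, passing the limit was not always enough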
Numbers without * were called inactive; i = inactive; ? = inconclusive; . = not tested or not shown; + = active, no number. Sampled rows, rich in hits. Any-hit rate of the full collection: about 3.5%.

SMILES | CHRM1 agonist | CHRM1 PAM | ATG4B inh | CHRM1 antagonist | Myeloid diff MLP | SKN-1 block
CCC(C)[C@H]1CNC(=O)C(=O)N1CC(C)(C)C (stereo not given in full) | . | . | . | . | i | 3.4
COc1ccc(CNC(C)CCc2ccccc2)cc1 (stereo not given) | -9.7 | 1.9 | 2.7 | -17.8 | . | 10.2
CC(=O)c1ccc(Nc2nc(=O)c3cccnc3s2)cc1 | -1.2 | 11.1 | -6.1 | -14.7 | i | -4.0
COc1ccc(/C=N/NC(=O)c2ccc(COc3ccccc3Cl)o2)cc1 | -0.8 | -1.7 | -1.1 | -25.4 | i | 38.4*
CCN(CC)CCCC(C)n1c(C)cc(C(=O)NS(=O)(=O)c2ccc(C)cc2)c1C (stereo not given) | 1.1 | 5.2 | . | -6.8 | i | -6.5
O=C(Nc1c(C(=O)Nc2cccc(F)c2)oc2ccccc12)c1ccc2c(c1)OCO2 | 3.2 | 3.6 | -1.2 | -9.6 | i | 12.9
CC(C)CCN1C(=O)c2cccc3c(N)ccc(c23)C1=O | 151.3* | -22.8 | -43.4 | 70.4* | + | -98.1
Cc1ccc(NC(=O)COC(=O)Cc2ccccc2)cc1S(=O)(=O)N1CCOCC1 | -2.3 | 6.2 | -10.7 | -5.2 | i | 17.2
COc1ccccc1NS(=O)(=O)c1ccc(C)c(NC(=O)C2CCCO2)c1 (stereo not given) | -2.9 | 8.8 | -7.1 | -10.8 | i | 2.2
Cc1cc(SCC(=O)N/N=C/c2ccc(O)c(O)c2O)c(C)cc1Br | 1.1 | -6.4 | 5.4 | 5.5 | + | 16.2
CCOC(=O)C(Cc1ccc(NC(=O)/C(=C/c2ccc(OC(C)=O)cc2)NC(C)=O)cc1)N1C(=O)c2ccccc2C1=O (stereo not given) | -2.4 | -7.1 | -12.5 | 27.3* | i | 30.4
Cc1nc(C)c(C(=O)O)c(-c2cccs2)c1C(=O)O | 0.9 | 16.6 | -0.8 | -10.7 | i | -1.6
CC1(c2ccccc2)NC(=O)N(CC(=O)Nc2ccccc2N2CCCC2)C1=O (stereo not given) | 16.2* | 8.0 | 8.8 | -2.3 | i | -1.9
Cc1cc(C)c(S(N)(=O)=O)c(C)c1N(C)S(=O)(=O)c1ccc(Cl)cc1 | 0.2 | -12.7 | 3.7 | 40.1* | i | 17.6
O=[N+]([O-])c1ccc2nc(-c3ccccc3)oc2c1 | -0.6 | 10.0 | -1.8 | 1.0 | i | 42.3*
CN(CC(=O)Nc1ccc(Cl)c(C(F)(F)F)c1)C(=O)Cc1n[nH]c(=O)c2ccccc12 | -6.8 | -4.3 | -4.0 | 5.8 | i | 7.2
CCC1(c2ccccc2)NC(=O)N(CC(=O)Nc2cc(S(=O)(=O)N3CCCCCC3)ccc2OC)C1=O (stereo not given) | 0.3 | -6.0 | -17.5 | 32.3* | i | 2.0
Cc1cc(NC(=O)CSc2c(C)[nH]c3ccccc23)no1 | -2.0 | 1.1 | -11.0 | -2.5 | + | -1.0
Cc1cc(=O)oc2cc(O[C@@H]3O[C@H](CO)[C@H](O)[C@H](O)[C@H]3O)ccc12 | -2.0 | 10.6 | 9.0 | -16.8 | i | 0.6
Cc1ccc(S(=O)(=O)N2CCCN(C(=O)CNC(=O)c3cccc(C)c3)CC2)cc1 | -3.4 | -5.3 | -34.6 | 14.4 | i | 11.9
O=C(c1cccs1)N1CCN(c2ccccc2)CC1 | -4.8 | 8.8 | -12.7 | -7.3 | i | -2.1
Cc1ccc(CN2CCN(Cc3cnc(C)s3)CC2CCO)cc1 (stereo not given) | -11.9 | 2.0 | -9.0 | 1.2 | i | 7.1
CCSc1nnc2ccc(-c3ccc(OC)c(OC)c3)nn12 | -4.2 | 8.8 | -0.7 | -20.4 | + | -2.6
Brc1ccc(-c2nnc(-c3ccccc3Br)o2)cc1 | -1.5 | 3.7 | 14.8 | -22.9 | i | 65.4*
Cc1ccc(OCC(=O)Nc2cc(S(=O)(=O)N3CCCCC3)ccc2N2CCN(C)CC2)c(C)c1 | -8.0 | -8.9 | 8.5 | 6.9 | i | 8.5
SMILES | CHRM1 agonist | CHRM1 PAM | ATG4B inh | CHRM1 antagonist | Myeloid diff MLP | SKN-1 block
O=[N+]([O-])c1nn(-c2ccc3c(c2)OCCO3)n(O)c1=NC1CCN(Cc2ccccc2)CC1 | -9.1 | -25.3 | -5.4 | 46.8* | ? | -0.9
COc1ccc2occ(C(=O)c3coc4ccc(O)c(CN(C)C)c34)c2c1 | -2.4 | -12.3 | -3.6 | 20.0* | i | 3.6
COc1ccc2oc(=Nc3cc(F)ccc3F)c(C(N)=O)cc2c1 | -2.4 | -0.1 | -2.0 | 6.5 | + | 9.2
O=C(CNS(=O)(=O)c1ccccc1)OCC(=O)c1c[nH]c2ccccc12 | -3.3 | 1.7 | -10.3 | -2.5 | + | 6.1
Cc1ccc(S(=O)(=O)N2CCN(C(=O)CCC(=O)Nc3ccc(F)cc3F)CC2)cc1 | 0.0 | -2.6 | -7.0 | 6.4 | i | 17.7
Cc1cccc(NC(=S)NCc2ccccc2)c1C | -2.5 | 17.9 | 12.8 | -18.9 | i | 8.9
O=C(CCl)N1c2ccccc2CCc2ccccc21 | -5.5 | 9.9 | . | -11.2 | + | -9.2
COc1ccc(-c2cc(C(=O)Nc3c(C)n(C)n(-c4ccccc4)c3=O)c3ccccc3n2)c(OC)c1 | -0.7 | -8.2 | -15.6 | 14.2 | ? | 36.0*
Cc1nn(Cc2ccc(Cl)c(Cl)c2)c(C)c1NC(=O)c1noc2c1CCCCC2 | -3.7 | 27.3* | -1.3 | 8.9 | i | 5.9
Cc1nc(Oc2ccccc2)c2oc3ccccc3c2n1 | -2.9 | -0.8 | -4.4 | -17.9 | i | 38.0*
CN(Cc1c(F)cccc1Cl)C(=O)C1=CC=CN2CCS(=O)(=O)N=C12 | -3.5 | 6.8 | -4.3 | -5.4 | i | -3.1
Cc1cc(NC(=O)CSc2nc(-c3cccs3)cc(C(F)(F)F)n2)no1 | -1.3 | 4.4 | -5.4 | -1.8 | + | -3.8
COc1cccc(-n2c(SCC(=O)Nc3cc(C)on3)nc3ccccc3c2=O)c1 | -5.3 | -1.8 | 1.1 | 1.5 | i | 9.3
CCN1CCN(c2ccc(N3CCN(S(=O)(=O)c4ccc(C)c([N+](=O)[O-])c4)CC3)nn2)CC1 | -7.0 | -20.9 | -12.2 | 28.6* | i | 22.8
Oc1ccccc1/C=N/Nc1cccc2cccnc12 | -2.9 | 6.6 | 0.4 | -4.8 | + | -1.1
CCCC1(c2ccccc2)NC(=O)N(CC(=O)Nc2ccc(N3CCOCC3)cc2)C1=O (stereo not given) | 0.9 | 15.4 | -5.5 | -10.1 | i | 1.1
COC(=O)CN1C(=O)[C@H]2[C@@H](c3ccc(C)o3)N3C(=O)CN(Cc4ccccn4)C(=O)[C@@]3(Cc3ccccc3)[C@H]2C1=O | 0.0 | 2.3 | -3.0 | -9.4 | i | 5.4
Cc1ccc(-c2nc(CS(=O)CC(=O)NC3CCCC(C)C3C)c(C)o2)cc1 (stereo not given) | -4.2 | -3.0 | 2.8 | 5.8 | i | 14.1
CCC1(c2ccccc2)NC(=O)N(CC(=O)N2CCc3ccccc32)C1=O (stereo not given) | 7.4 | 0.3 | -5.5 | -3.1 | i | 8.9
CN(C)CCC(=O)N1c2ccccc2Sc2ccc(Cl)cc21 | -13.3 | -34.5 | -5.8 | 99.0* | i | -2.3
CCOC(=O)C1=C(COC(=O)CNS(=O)(=O)c2c(F)cc(F)cc2Br)NC(=O)NC1C (stereo not given) | -4.4 | 1.2 | -25.4 | 5.3 | i | 3.3
CCOC(=O)Nc1ccc2c(c1)N(C(=O)CCN(CC)CC)c1ccccc1S2=O (stereo not given) | -9.0 | -27.2 | 6.6 | 59.3* | i | 14.6
COc1ccc(CC(=O)Nc2cc(S(=O)(=O)N3CCOCC3)ccc2N2CCOCC2)cc1 | -2.9 | -2.5 | -10.9 | 3.1 | i | 36.0*

Bioassay records (PubChem)
